# Measured values from ChEMBL document CHEMBL3433997, “St. Jude Leishmania screening dataset” (2016).
# Target: Solute carrier family 2, facilitated glucose transporter member 1 (Homo sapiens) (UniProt P11166)
# Test: ST_JUDE_LEISH: Cytotoxicity at 2uM final concentration against transgenic Leishmania Mexicana promastigotes LmGLUT1 that are glucose transport deficient and complemented with the human glucose transporter GLUT1. Activity is measured by DNA content using SYBR green in vitro
# Assay type: functional
# Solute carrier family 2, facilitated glucose transporter member 1 (Homo sapiens), sequence (P11166 whole entry): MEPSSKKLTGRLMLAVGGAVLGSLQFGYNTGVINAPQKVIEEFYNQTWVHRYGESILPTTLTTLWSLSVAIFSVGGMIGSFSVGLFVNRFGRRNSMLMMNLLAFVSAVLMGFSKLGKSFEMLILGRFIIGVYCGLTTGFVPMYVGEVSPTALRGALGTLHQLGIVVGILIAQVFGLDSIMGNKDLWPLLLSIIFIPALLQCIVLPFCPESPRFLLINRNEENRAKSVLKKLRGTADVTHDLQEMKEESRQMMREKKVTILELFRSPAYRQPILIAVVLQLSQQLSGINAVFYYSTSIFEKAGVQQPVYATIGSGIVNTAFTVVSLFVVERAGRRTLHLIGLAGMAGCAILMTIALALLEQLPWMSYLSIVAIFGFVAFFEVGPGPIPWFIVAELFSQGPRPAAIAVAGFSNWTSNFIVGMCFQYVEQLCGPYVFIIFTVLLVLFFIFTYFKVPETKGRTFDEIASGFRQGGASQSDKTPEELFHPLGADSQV
row,SMILES,inhibition [%]
1,COc1cc2c(cc1C(F)(F)F)N(C(=O)Nc1cc(Br)cc(-c3cccnc3)c1)CC2,8.34
2,Cc1nn(-c2ccnc3cc(Cl)ccc23)c(C)c1C(=O)NCc1cc(Cl)cc(Cl)c1,0.16
3,COc1ccc(C(=O)Nc2ccc(Nc3nc(C)cc(N(C)C)n3)cc2)c(OC)c1,5.81
4,CCOc1cc2ncnc(Nc3ccc(OCc4c(F)cccc4F)c(OC)c3)c2cc1OCC,4.53
5,CCc1ccc(C2CCN(CCCCNC(=O)c3ccc(-c4ccc(C#N)cc4)cc3)CC2)c(OCCO)c1,0.42
6,Cc1cc(NC(=O)c2ccsc2)ccc1OC1CCN(Cc2ccc(F)cc2)CC1,-0.33
7,COc1ccc(CN2CCCN(Cc3ccc(C(=O)Nc4ccc(Cl)cc4)cc3)CC2)cc1,4.35
8,O=C(Nc1ccc(CCNCc2ccccc2)cc1)Nc1ccc(OC(F)(F)F)cc1,-1.69
9,COc1ccc(C(=O)N2CCC3(CC2)C(=O)N(CC(=O)NCC2CCCCC2)CN3c2ccccc2)c(OC)c1,5.13
10,CN1CCN(c2ccnc3ccc(NC(=O)Nc4ccc(-c5ccncc5)c(C(F)(F)F)c4)cc23)CC1,11.3
11,CC(C)CCCC(C)(C)NC[C@@H](O)[C@H](Cc1ccccc1)NC(=O)c1cc(NC(C)C)cc(N2CCCCS2(=O)=O)c1F,7.51
12,CC(C)(CNCc1ccc(OC(F)(F)F)cc1)c1nc(-c2ccc(Cl)c(O)c2)c(-c2ccncc2)[nH]1,-0.48
13,Cc1[nH]c(C)c(-c2ccc(CCc3ccc(C(F)(F)F)cc3)nc2)c(=O)c1Cl,2.59
14,Oc1ccc(-c2ccccc2)cc1CNC1CCCCC1,2.86
15,Fc1ccc2[nH]c(-c3cccc(-c4ccc(CNCc5cnn(-c6ccccc6)n5)cc4)c3)nc2c1,0.4
16,CC(=O)OC[C@H]1O[C@@H](C#Cc2ccccc2)[C@H](OC(C)=O)[C@@H](OC(C)=O)[C@@H]1OC(C)=O,1.22
17,NCc1ccc(Nc2nccc(Nc3ccc(-c4ccccc4)cc3)n2)cc1,2.28
18,CNC(=O)c1cc(F)c(F)cc1Nc1nc(Nc2cccc(CS(C)(=O)=O)c2)ncc1Cl,1.41
19,Cc1ccc(Nc2nnc(SCC(=O)Nc3ccc(CN4CCCC4)cc3)s2)cc1,0.83
20,CCNc1cc(C(=O)N[C@@H](Cc2ccccc2)[C@H](O)CNC(C)(C)Cc2cccc(OC)c2)cc(N2CCCC2=O)c1,-2.08

row,SMILES,inhibition [%]
1,CCN1CCN(c2ccc(Nc3c4ccccc4nc4ccccc34)cc2)CC1,7.35
2,OC1CCCN(Cc2cccc(-c3ccc(-c4nc5cc(C(F)(F)F)ccc5[nH]4)cc3)c2)C1 (centres undefined),2.67
3,C=CCc1cc(Cc2cnc(N)nc2N)c2ccc(C)nc2c1O,2.17
4,Brc1ccsc1-c1nc(NCCC(c2ccccc2)c2ccccc2)no1,-0.74
5,COc1cccc(Nc2nc(C)cc(NC3CCCC3)n2)c1,21.5
6,Nc1ccc2c(N)c3ccccc3nc2c1,0.33
7,CN1CCN(c2ccc(Nc3nccc(-c4cnn5ncccc45)n3)cc2Cl)CC1,90.6
8,CN(C)CCNC(=O)c1cc2c(-c3ccc(Cl)cc3)nn(C)c2s1,2.62
9,Cc1c(Cn2ncc(N3CC(C)NC(C)C3)c(Cl)c2=O)cccc1NC(=O)Nc1ccc(-c2ccccc2)cc1 (centres undefined),4.08
10,CC(C)c1cc(N)c2cc(NC(=O)COCC(=O)Nc3ccc4nc(C(C)C)cc(N)c4c3)ccc2n1,5.18
11,COc1cccc(CN2CCC3(CC2)CN(C(=O)Nc2ccc(Cl)c(Cl)c2)C3)c1,2.87
12,CCCCCN1CCCC1CNS(=O)(=O)c1cccc(C(=O)Nc2cccc(C#N)c2)c1 (centres undefined),2.62
13,CCN(CC)CCNC(=O)c1ccc(NC(=O)c2cc(-c3ccncc3)nc3ccccc23)cc1,0.16
14,COc1ccc(Cl)cc1N1CCN(CCCNC(=O)c2ccc(-c3nc4cc(Cl)c(F)cc4[nH]3)cc2)CC1,2.81
15,C(=Cc1ccccc1)C=NN=c1cc[nH]c2ccccc12,-0.05
16,COc1cccc(C(=O)NC(NC(=S)Nc2ccc(OC)cc2[N+](=O)[O-])C(Cl)(Cl)Cl)c1 (centres undefined),-1.36
17,CCc1cc2c(Sc3nc4ccccc4[nH]3)ncnc2s1,0.94
18,c1cc(CN2CCN(CCN3CCOCC3)CC2)cc(-c2csc(-c3nc4ccccc4[nH]3)c2)c1,5.51
19,O=C(Nc1ccc2c(c1)CCN2C1CCN(Cc2ccc(O)cc2)C1)c1ccco1 (centres undefined),0.95
